Out of some 340,000 compounds screened, about 470 (0.14%) were called active.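 The calls were made as follows: active = mean activation of 30% or more, with every replicate also reaching 30%; inconclusive = mean activation of 30% or more but some replicate falls short; inactive = the rest.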 Many of the other results were omitted from the sample, so actives are more common in it than they were.

The assay in a line: miR-122 suppressors via Renilla sensor increase, primary screen, cell-based, Huh7 psiCHECK-miR122, Renilla luciferase, single point (AID 623901).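 Also: 0% = median of neutral control wells and 100% = median of positive control wells; higher luciferase signal means stronger suppression of miR-122 activity.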 To be noted: 48 h, at 12.5 µM, active compounds read high.
For `Cc1ccc(-c2cnc3c(c2)C(=O)N([C@@H](C)CO)C[C@@H](C)[C@H](CN(C)Cc2ccccc2F)O3)cc1`, the activation was -34.6% (inactive).
Turning to `C[C@@H]1CN([C@@H](C)CO)S(=O)(=O)c2ccc(-c3cccc(C(=O)N(C)C)c3)cc2O[C@@H]1CN(C)C(=O)Nc1ccccc1`, the activation is -16.6% (inactive).
The figure for `CCCNC(=O)N(C)C[C@H]1Oc2ncc(C#C[C@@H](C)O)cc2C(=O)N([C@@H](C)CO)C[C@@H]1C` is 7.15% (inactive); for `COCC#Cc1cnc2c(c1)C(=O)N([C@@H](C)CO)C[C@@H](C)[C@@H](CN(C)S(=O)(=O)c1cccc(OC)c1)O2` it is -3.48% (inactive).
As to `CCCNC(=O)N(C)C[C@@H]1Oc2ncc(C#CC(C)C)cc2C(=O)N([C@H](C)CO)C[C@H]1C`, the activation was 10.4% (inactive).
In the case of `COCC#Cc1cnc2c(c1)C(=O)N([C@@H](C)CO)C[C@@H](C)[C@H](CN(C)C(=O)C1CCOCC1)O2`, the activation is -0.849% (inactive).
For `COc1ccc(C#Cc2ccc([C@H]3[C@@H](CO)N4CCCCN(C(=O)Nc5ccccc5)C[C@H]34)cc2)cc1`, the activation was 35.5% (active).
With `O=C(CC(F)(F)F)N1C[C@H]2[C@@H](c3ccccc31)[C@H](CO)N2C(=O)Cc1cccnc1`, the activation is 33.3% (active).
The figure for `C[C@H]1CN([C@@H](C)CO)S(=O)(=O)c2ccc(-c3cccc(C#N)c3)cc2O[C@H]1CN(C)C(=O)c1ccccc1` is 4.92% (inactive).
Consider `C[C@H](CO)N1C[C@H](C)[C@@H](CN(C)Cc2cncnc2)Oc2cc(-c3ccccc3)ccc2S1(=O)=O`, for which the activation was -27.5% (inactive).
Take `C[C@H](CO)N1C[C@H](C)[C@@H](CN(C)C(=O)Cc2cccnc2)Oc2ncc(-c3ccncc3)cc2C1=O`: the activation was -1.97% (inactive).
Take `COc1ccc(CN(C)C[C@@H]2Oc3ccc(NS(=O)(=O)c4ccc(OC)cc4)cc3C(=O)N([C@H](C)CO)C[C@H]2C)cc1`: the activation was -2.32% (inactive).
On to `C[C@@H]1CN([C@@H](C)CO)C(=O)c2cc(C3=CCCCC3)cnc2O[C@H]1CN(C)CC1CCOCC1`, for which the activation is -37.5% (inactive).
With `COCC#Cc1cnc2c(c1)C(=O)N([C@@H](C)CO)C[C@@H](C)[C@H](CN(C)C(=O)Nc1ccccc1OC)O2`, the activation was -17.8% (inactive).
As for `O=c1c(-c2ccccc2)coc2c(CN3CCOCC3)c(O)ccc12`, the activation is 35.8% (active).
For `O=C(NNC(=O)c1ccccc1O)c1ccccc1O`, the activation is -530% (inactive).
Regarding `COCC#Cc1cnc2c(c1)C(=O)N([C@@H](C)CO)C[C@H](C)[C@@H](CN(C)Cc1ccccc1)O2`, the activation is -2.07% (inactive).
On to `CCC(=O)Nc1ccc2c(c1)C(=O)N(C)C[C@@H](OC)[C@@H](C)CN(Cc1ccccc1OC)[C@H](C)CO2`, for which the activation was -2.97% (inactive).
For the molecule `COc1ccc(CNS(=O)(=O)c2cc(-c3cc(C)no3)ccc2C(C)C)cc1`, the activation is -200% (inactive).
For the molecule `C[C@@H]1CN([C@@H](C)CO)C(=O)c2cc(-c3ccc(F)cc3)cnc2O[C@@H]1CN(C)Cc1ccc(C(=O)O)cc1`, the activation is 1.12% (inactive).
The figure for `C[C@H](CO)N1C[C@H](C)[C@H](CN(C)S(=O)(=O)c2cccc(F)c2)Oc2ncc(/C=C/c3ccccc3)cc2C1=O` is -2.26% (inactive).
Consider `COCC(=O)N(C)C[C@@H]1Oc2cc(C#CC3CC3)ccc2S(=O)(=O)N([C@H](C)CO)C[C@H]1C`, for which the activation was 3.88% (inactive).
Consider `Cc1ccc(-c2ccc3c(c2)O[C@@H](CN(C)C(=O)NC(C)C)[C@@H](C)CN([C@H](C)CO)S3(=O)=O)cc1`, for which the activation was -3.11% (inactive).
For the molecule `C[C@H](O)C#Cc1ccc2c(c1)O[C@H](CN(C)C)[C@@H](C)CN([C@H](C)CO)S2(=O)=O`, the activation was 4.16% (inactive).
In the case of `CCCN(C)C[C@H]1Oc2ncc(-c3ccccc3OC)cc2C(=O)N([C@H](C)CO)C[C@@H]1C`, the activation was 6.19% (inactive).
Consider `C[C@@H]1CN([C@@H](C)CO)S(=O)(=O)c2ccc(-c3ccc(C(=O)N(C)C)cc3)cc2O[C@@H]1CN(C)C(=O)Cc1ccccn1`, for which the activation was -3.98% (inactive).
As to `Cn1cnc([N+](=O)[O-])c1Sc1ccccc1`, the activation is -217% (inactive).
Turning to `C[C@@H]1CN([C@@H](C)CO)C(=O)c2cc(/C=C/c3ccccc3)cnc2O[C@H]1CN(C)C(=O)C1CCC1`, the activation is 2.31% (inactive).
For `C/C=C/c1ccc2c(c1)O[C@@H](CN(C)S(C)(=O)=O)[C@@H](C)CN([C@H](C)CO)S2(=O)=O`, the activation was 3.54% (inactive).
Take `COc1ccc(C(=O)N2C[C@@H]3[C@H](c4ccccc42)[C@H](CO)N3Cc2ccc3c(c2)OCO3)cc1`: the activation is -247% (inactive).
As to `COCCn1c(SCC(=O)c2[nH]c(C)c(C(C)=O)c2C)nc2ccccc2c1=O`, the activation is -272% (inactive).
For the molecule `Cc1ccccc1-c1cnc2c(c1)C(=O)N([C@H](C)CO)C[C@H](C)[C@@H](CN(C)C(=O)c1ccccc1)O2`, the activation was 2.61% (inactive).
For `C/C=C/c1ccc2c(c1)O[C@H](CN(C)Cc1ccccc1)[C@H](C)CN([C@@H](C)CO)S2(=O)=O`, the activation is -0.63% (inactive).
The figure for `C[C@@H]1CN([C@H](C)CO)S(=O)(=O)c2ccc(C#CC3(O)CCCC3)cc2O[C@@H]1CN(C)C(=O)c1cccnc1` is 44% (active); for `Cc1c(C)c(C)c(S(=O)(=O)NCCc2ccccn2)c(C)c1C` it is -107% (inactive); for `C[C@@H]1CN([C@H](C)CO)C(=O)c2cc(C#CC3CCCC3)cnc2O[C@@H]1CN(C)C(=O)C1CCC1` it is -4.13% (inactive).
The figure for `C[C@@H]1CN([C@@H](C)CO)S(=O)(=O)c2ccc(C#CCC3CCCC3)cc2O[C@H]1CN(C)C(=O)CC1CC1` is -4.63% (inactive); for `COc1ccc(S(=O)(=O)Nc2ccc(F)cc2)c(C)c1C` it is -231% (inactive); for `C/C=C/c1ccc2c(c1)O[C@@H](CN(C)C(=O)Cc1ccccn1)[C@@H](C)CN([C@H](C)CO)S2(=O)=O` it is -0.361% (inactive).
As for `C/C=C/c1cnc2c(c1)C(=O)N([C@H](C)CO)C[C@H](C)[C@@H](CN(C)CC1CCOCC1)O2`, the figure is 2.95% (inactive); as for `COc1ccc(NS(=O)(=O)c2ccc(NC(=O)C(C)(C(F)(F)F)C(F)(F)F)cc2)nn1`, 35.7% (active); as for `CSc1ccc(S(=O)(=O)NC2CCCCC2)cc1`, -102% (inactive).
With `COc1ccc(C(CCN(Cc2ccc(OC)c(OC)c2)C(=O)CCl)c2ccccc2)cc1` (configuration not stated), the activation was 34.7% (active).
Consider `C[C@H]1CN([C@@H](C)CO)C(=O)c2cc(/C=C/c3ccccc3)cnc2O[C@H]1CN(C)Cc1cccc(C(=O)O)c1`, for which the activation was 8.03% (inactive).
In the case of `Cn1cnc(CCNC(=O)C[C@@H]2CC[C@@H]3[C@H](COC[C@@H](O)CN3C(=O)Nc3ccccc3)O2)c1`, the activation is 4.36% (inactive).
For `C[C@H]1CN([C@@H](C)CO)S(=O)(=O)c2ccc(Br)cc2O[C@H]1CN(C)Cc1ccccn1`, the activation is 4.93% (inactive).
Turning to `CCOc1ccc(Br)cc1S(=O)(=O)Nc1cccc(S(=O)(=O)N(CC)CC)c1`, the activation was -110% (inactive).
On to `C[C@@H]1CN([C@H](C)CO)C(=O)c2cc(C#Cc3ccccn3)cnc2O[C@H]1CN(C)CC1CCOCC1`, for which the activation is -7.38% (inactive).
Turning to `COc1ccc(C(=O)Nc2ccccc2C(=O)N/N=C/c2ccccc2OC)cc1`, the activation was -115% (inactive).
With `C[C@H]1CN([C@@H](C)CO)S(=O)(=O)c2ccc(C#Cc3ccccc3F)cc2O[C@@H]1CN(C)C(=O)c1ccc2c(c1)OCO2`, the activation is 48% (active).
In the case of `COCC#Cc1ccc2c(c1)O[C@H](CN(C)C(=O)C1CCOCC1)[C@@H](C)CN([C@@H](C)CO)S2(=O)=O`, the activation is -2.66% (inactive).
Take `O=C(Nc1ccc(F)cc1)N1CCCCN2[C@H](CO)[C@H](c3ccc(C#Cc4ccccc4)cc3)[C@H]2C1`: the activation is 34.6% (active).
In the case of `CNC[C@@H]1Oc2cc(C#CCC3CCCC3)ccc2S(=O)(=O)N([C@H](C)CO)C[C@H]1C`, the activation is 14.9% (inactive).
On to `O=C(Nc1cc(F)ccc1F)N1C[C@H]2[C@@H](c3ccccc31)[C@@H](CO)N2C(=O)c1ccccc1`, for which the activation was -133% (inactive).
In the case of `C[C@@H]1CN([C@H](C)CO)S(=O)(=O)c2ccc(-c3cncnc3)cc2O[C@@H]1CN(C)Cc1ccccn1`, the activation was 5.28% (inactive).
Consider `C[C@H]1CN([C@@H](C)CO)C(=O)c2cc(C#CC3(O)CCCC3)cnc2O[C@@H]1CN(C)C(=O)Cc1ccccc1`, for which the activation is 0.596% (inactive).
The figure for `COc1ccc(CN2CCOC2=O)cc1OC` is 44.5% (active); for `Cn1c(NC(=O)c2ccco2)c(-c2ccccc2Cl)c(=O)c2ccccc21` it is 66.3% (active); for `C[C@@H]1CN([C@H](C)CO)S(=O)(=O)c2ccc(C#CCN(C)C)cc2O[C@@H]1CN(C)C(=O)CN(C)C` it is 5.44% (inactive).
Turning to `C[C@H]1CN([C@@H](C)CO)S(=O)(=O)c2ccc(-c3ccccc3)cc2O[C@H]1CN(C)C(=O)CC1CC1`, the activation was 4.7% (inactive).
Consider `CCCC#Cc1ccc2c(c1)O[C@@H](CN(C)C(=O)CC)[C@H](C)CN([C@H](C)CO)S2(=O)=O`, for which the activation is -21.9% (inactive).
Regarding `C[C@@H]1CN([C@H](C)CO)C(=O)c2cc(-c3ccc(F)cc3)cnc2O[C@@H]1CN(C)Cc1ccc(C(=O)O)cc1`, the activation was -8.09% (inactive).
Consider `C[C@@H]1CN([C@H](C)CO)S(=O)(=O)c2ccc(-c3ccccc3)cc2O[C@@H]1CN(C)C(=O)CC1CC1`, for which the activation is -0.601% (inactive).
With `COc1ccc(F)cc1S(=O)(=O)Nc1ccc2c(c1)OCO2`, the activation is -99.7% (inactive).
With `O=C(/C=C(O)/C=C/c1ccc(O)cc1)/C=C/c1ccc(O)cc1`, the activation is -140% (inactive).
For the molecule `C[C@H](O)C#Cc1ccc2c(c1)O[C@H](CN(C)Cc1cccnc1)[C@@H](C)CN([C@H](C)CO)S2(=O)=O`, the activation was -6.12% (inactive).
On to `COCC#Cc1cnc2c(c1)C(=O)N([C@@H](C)CO)C[C@@H](C)[C@@H](CN(C)C(=O)Nc1ccc(OC)cc1)O2`, for which the activation is -2.9% (inactive).

(Values after PubChem BioAssay AID623901 (Broad Institute, 2012).)
